# From PubChem BioAssay (Tox21)
# Unmarked numbers belong to inactive results. Results filed as inconclusive are left out. A call without a number means that no potency is given here. Calls of active or inactive are those of the source. Calls follow the shape of the dose curve; as a rule, active = well fitted curve in the direction sought with a large enough effect in the repeat runs; inconclusive = weak or mixed curves; inactive = no such curve, though single readings can be large; an effect the other way counts as inactive or inconclusive.
# What was measured:
# [1] = qHTS RealTime-Glo MT Cell Viability Assay in HepG2 cells - 40 hour (AID 1224870); also: nearly all actives have a fitted effect of over 50% in size; also: potency is read from the fitted curve at half-maximal effect
# Method in brief: (§1)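 HepG2 cells mixed with RealTime-Glo MT reagents (NanoLuc plus cell-permeant prosubstrate) were seeded at 600 cells/well, incubated 5 h at 37 C/5% CO2, then pinned with compounds in DMSO; nonlytic luminescence tracked viability during 40 h treatment.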
# [2] = A CellTox Green Cytotoxicity Assay to monitor cytotoxicity in HEK293 cells - 40 hour (AID 1224871); also: nearly all actives have a fitted effect of over 45% in size; also: potency is read from the fitted curve at half-maximal effect
# Method in brief: (§2)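 Cells (HEK293, 600/well) and dye reagent are dispensed together. After 5 h at 37 C, 23 nL compound is pinned in. Plates stay at 37 C for 40 h with fluorescence read at 0h, 8h, 16h, 24h, 32h and 40h.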
# [3] = qHTS RealTime-Glo MT Cell Viability Assay in HepG2 cells - 8 hour (AID 1224873); also: nearly all actives have a fitted effect of over 55% in size
# Method in brief: as §1
# [4] = A CellTox Green Cytotoxicity Assay to monitor cytotoxicity in HEK293 cells - 24 hour (AID 1224875); also: series mostly up to about 77 µM; nearly all actives have a fitted effect of over 45% in size
# Method in brief: as §2
# [5] = A CellTox Green Cytotoxicity Assay to monitor cytotoxicity in HepG2 cells - 16 hour (AID 1224876); also: nearly all actives have a fitted effect of over 45% in size; also: potency is read from the fitted curve at half-maximal effect
# Method in brief: (§3)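 Cells and non-lytic dye reagent are dispensed together (600 HepG2 cells/well) and incubated 5 h before DMSO compound transfer. Kinetic fluorescence is then recorded in the same wells during 40 h at 37 C.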
# [6] = qHTS RealTime-Glo MT Cell Viability Assay in HepG2 cells - 32 hour (AID 1224877); also: nearly all actives have a fitted effect of over 55% in size; also: potency is read from the fitted curve at half-maximal effect
# Method in brief: (§4)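 Tox21 10K library screened in qHTS format on HepG2 cells carrying RealTime-Glo reagents. Compounds were added after a 5 h preincubation, and the luminescent signal from continuous culture was measured repeatedly during 40 h treatment.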
# [7] = A CellTox Green Cytotoxicity Assay to monitor cytotoxicity in HepG2 cells - 40 hour (AID 1224879); also: nearly all actives have a fitted effect of over 40% in size; also: potency is read from the fitted curve at half-maximal effect
# Method in brief: as §3
# [8] = qHTS RealTime-Glo MT Cell Viability Assay in HEK293 cells - 0 hour (AID 1224880); also: top concentration of the series differs between compounds; nearly all actives have a fitted effect of over 45% in size
# Method in brief: (§5)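 Real-time viability in HEK293: signal arises when living cells convert a prosubstrate for NanoLuc in the medium, so luminescence tracks viable cell number. Compound (23 nL, DMSO) added 5 h post-seeding; kinetic reads at 0–40 h, 37 C.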
# [9] = A CellTox Green Cytotoxicity Assay to monitor cytotoxicity in HepG2 cells - 0 hour (AID 1224882); also: nearly all actives have a fitted effect of over 35% in size
# Method in brief: as §3
# [10] = A CellTox Green Cytotoxicity Assay to monitor cytotoxicity in HepG2 cells - 32 hour (AID 1224883); also: nearly all actives have a fitted effect of over 50% in size; also: potency is read from the fitted curve at half-maximal effect
# Method in brief: as §3
# [11] = A CellTox Green Cytotoxicity Assay to monitor cytotoxicity in HEK293 cells - 8 hour (AID 1224884); also: nearly all actives have a fitted effect of over 35% in size
# Method in brief: as §2
# [12] = qHTS RealTime-Glo MT Cell Viability Assay in HepG2 cells - 16 hour (AID 1224885); also: nearly all actives have a fitted effect of over 50% in size
# Method in brief: as §4
# [13] = qHTS RealTime-Glo MT Cell Viability Assay in HEK293 cells - 8 hour (AID 1224887); also: nearly all actives have a fitted effect of over 50% in size; also: potency is read from the fitted curve at half-maximal effect; as to activity change, negative = cytotoxicity: top concentration of the series differs between compounds
# Method in brief: as §5
# [14] = A CellTox Green Cytotoxicity Assay to monitor cytotoxicity in HEK293 cells - 16 hour (AID 1224888); also: nearly all actives have a fitted effect of over 35% in size
# Method in brief: as §2
# [15] = qHTS RealTime-Glo MT Cell Viability Assay in HepG2 cells - 0 hour (AID 1224889); also: nearly all actives have a fitted effect of over 50% in size
# Method in brief: as §4
# [16] = qHTS RealTime-Glo MT Cell Viability Assay in HEK293 cells - 40 hour (AID 1224874); settings: RealTime-Glo luminescence; max response: active compounds read low; also: nearly all actives have a fitted effect of over 50% in size; also: potency is read from the fitted curve at half-maximal effect
# Method in brief: as §5
# [17] = A CellTox Green Cytotoxicity Assay to monitor cytotoxicity in HepG2 cells - 24 hour (AID 1224878); also: nearly all actives have a fitted effect of over 45% in size; also: potency is read from the fitted curve at half-maximal effect
# Method in brief: as §3
# [18] = qHTS RealTime-Glo MT Cell Viability Assay in HEK293 cells - 16 hour (AID 1224872)
# Method in brief: (§6)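 Luminescence generated by NanoLuc from substrate produced by living HEK293 cells served as the viability signal. Each value reflects the reading at its stated time point during continuous 40 h compound exposure at 37 C.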
# [19] = A CellTox Green Cytotoxicity Assay to monitor cytotoxicity in HEK293 cells - 32 hour (AID 1224881); also: nearly all actives have a fitted effect of over 40% in size; also: potency is read from the fitted curve at half-maximal effect
# Method in brief: as §2
# [20] = qHTS RealTime-Glo MT Cell Viability Assay in HEK293 cells - 24 hour (AID 1224886); also: nearly all actives have a fitted effect of over 50% in size; also: potency is read from the fitted curve at half-maximal effect; as to activity change, negative = cytotoxicity: top concentration of the series differs between compounds
# Method in brief: as §6
structure (smiles),measurement,setting,value
O=C(Nc1ccc2c(c1)Cc1ccccc1-2)C(F)(F)F,Potency,[1],inactive
same,Potency,[2],inactive
same,outcome,[3],inactive
same,Potency,[4],inactive
same,Potency,[5],inactive
same,Potency,[6],inactive
same,Potency,[7],inactive
same,Potency,[8],inactive
same,Potency,[9],inactive
same,Potency,[10],inactive
same,Potency,[11],inactive
same,outcome,[12],inactive
same,Potency,[13],inactive
same,Potency,[14],inactive
same,Potency,[15],inactive
Clc1cccc(C(c2ccc3nc[nH]c3c2)n2ccnc2)c1 (stereo not drawn),Potency,[1],inactive
same,Potency,[2],inactive
same,outcome,[3],inactive
same,max response,[16],-17.1%
same,Potency,[4],inactive
same,Potency,[5],inactive
same,Potency,[6],inactive
same,Potency,[17],inactive
same,Potency,[7],inactive
same,Potency,[8],inactive
same,Potency,[9],inactive
same,Potency,[10],inactive
same,Potency,[11],inactive
same,outcome,[12],inactive
same,Potency,[13],3380 nM (active)
same,Potency,[14],inactive
same,Potency,[15],inactive
CCC1=C(C)CN(C(=O)NCCc2ccc(S(=O)(=O)NC(=O)NC3CCC(C)CC3)cc2)C1=O (stereo not drawn),Potency,[1],inactive
same,Potency,[2],inactive
same,Potency,[18],inactive
same,max response,[16],-23%
same,Potency,[4],inactive
same,Potency,[5],inactive
same,Potency,[6],inactive
same,Potency,[7],inactive
same,Potency,[8],inactive
same,Potency,[19],inactive
same,Potency,[9],inactive
same,Potency,[10],inactive
same,Potency,[11],inactive
same,outcome,[12],inactive
same,Potency,[20],inactive
same,Potency,[13],inactive
same,Potency,[14],inactive
same,Potency,[15],inactive
COc1cccc([C@H](O)C2CCN(CCc3ccc(F)cc3)CC2)c1OC,Potency,[1],inactive
same,Potency,[2],inactive
same,outcome,[3],inactive
same,Potency,[4],inactive
same,Potency,[5],inactive
same,Potency,[6],inactive
same,Potency,[17],inactive
same,Potency,[8],inactive
same,Potency,[19],inactive
same,Potency,[9],inactive
same,Potency,[10],inactive
same,Potency,[11],inactive
same,outcome,[12],inactive
same,Potency,[13],inactive
same,Potency,[14],inactive
same,Potency,[15],inactive
O=C(O)c1c2ccccc2cc2ccccc12,Potency,[1],inactive
same,Potency,[2],34600 nM (active)
same,outcome,[3],inactive
same,Potency,[16],38800 nM (active)
same,Potency,[4],inactive
same,Potency,[5],inactive
same,Potency,[6],inactive
same,Potency,[17],inactive
same,Potency,[7],inactive
same,Potency,[8],inactive
same,Potency,[9],inactive
same,Potency,[10],inactive
same,outcome,[12],inactive
same,Potency,[13],inactive
same,Potency,[14],inactive
same,Potency,[15],inactive
CC(=O)Nc1cccc(N)c1,Potency,[1],inactive
same,Potency,[18],inactive
same,outcome,[3],inactive
same,max response,[16],15%
same,Potency,[4],inactive
same,Potency,[5],inactive
same,Potency,[6],inactive
same,Potency,[17],inactive
same,Potency,[7],inactive
same,Potency,[8],inactive
same,Potency,[19],inactive
same,Potency,[9],inactive
same,Potency,[10],inactive
same,Potency,[11],inactive
same,outcome,[12],inactive
same,Potency,[20],inactive
same,Potency,[13],inactive
same,Potency,[14],inactive
same,Potency,[15],inactive
CC(O)C(C)O (stereo not drawn),Potency,[1],inactive
same,Potency,[18],inactive
same,outcome,[3],inactive
same,max response,[16],12.1%
same,Potency,[4],inactive
same,Potency,[5],inactive
same,Potency,[6],inactive
same,Potency,[17],inactive
same,Potency,[7],inactive
same,Potency,[8],inactive
same,Potency,[19],inactive
same,Potency,[9],inactive
same,Potency,[10],inactive
same,Potency,[11],inactive
same,Potency,[20],inactive
same,Potency,[13],inactive
same,Potency,[14],inactive
same,Potency,[15],inactive
CC1=CC(=C(c2ccc(N)cc2)c2ccc(N)cc2)C=CC1=N,"activity change, negative = cytotoxic",[1],-1.71% [at 6.97 µM]
same,cytotoxicity increase,[2],5.33% [at 6.97 µM]
same,"viability change, negative = cytotoxic",[3],2.31% [at 6.97 µM]
same,activity change,[4],"-0.584% [at 6.97 µM, active compounds read high]"
same,cytotoxicity increase,[5],1.38% [at 6.97 µM]
same,"activity change, negative = cytotoxic",[6],-1.73% [at 6.97 µM]
same,cytotoxicity,[17],0.887% [at 6.97 µM]
same,cytotoxicity increase,[7],5.34% [at 6.97 µM]
same,"activity change, negative = cytotoxicity",[8],12.8% [at 6.97 µM]
same,cytotoxicity,[9],0.461% [at 6.97 µM]
same,cytotoxicity increase,[10],0.891% [at 6.97 µM]
same,cytotoxicity increase,[11],-4.58% [at 6.97 µM]
same,"activity change, negative = cytotoxicity",[13],-15.3% [at 6.97 µM]
same,activity change,[14],"-0.601% [at 6.97 µM, active compounds read high]"
same,"activity change, negative = cytotoxicity",[15],9.14% [at 6.97 µM]
CC(C)C[C@H](NC(=O)[C@H](Cc1ccccc1)NC(=O)c1cnccn1)B(O)O,Potency,[1],21.3 nM (active)
same,Potency,[2],37.9 nM (active)
same,outcome,[3],inactive
same,Potency,[16],23.9 nM (active)
same,Potency,[4],inactive
same,Potency,[5],13400 nM (active)
same,Potency,[6],30.1 nM (active)
same,Potency,[17],95.2 nM (active)
same,Potency,[7],15.1 nM (active)
same,Potency,[8],inactive
same,Potency,[19],190 nM (active)
same,Potency,[9],inactive
same,Potency,[10],23.9 nM (active)
same,Potency,[11],inactive
same,Potency,[20],75.6 nM (active)
same,Potency,[13],inactive
same,Potency,[14],inactive
same,Potency,[15],inactive
N#Cc1ccc(CC(=O)c2cccc(C(F)(F)F)c2)cc1,Potency,[1],inactive
same,Potency,[2],inactive
same,outcome,[3],inactive
same,Potency,[4],inactive
same,Potency,[5],inactive
same,Potency,[6],inactive
same,Potency,[17],inactive
same,Potency,[7],inactive
same,Potency,[8],inactive
same,Potency,[19],inactive
same,Potency,[9],inactive
same,Potency,[10],inactive
same,Potency,[11],inactive
same,Potency,[14],inactive
same,Potency,[15],inactive
Cc1cc(N)n(-c2ccccc2)n1,Potency,[1],inactive
same,Potency,[2],inactive
same,Potency,[18],inactive
same,max response,[16],-5.72%
same,Potency,[4],inactive
same,Potency,[5],inactive
same,Potency,[6],inactive
same,Potency,[7],inactive
same,Potency,[8],inactive
same,Potency,[19],inactive
same,Potency,[9],inactive
same,Potency,[10],inactive
same,Potency,[11],inactive
same,Potency,[20],inactive
same,Potency,[13],inactive
same,Potency,[14],inactive
same,Potency,[15],inactive
Cc1ccc(NC(=O)c2ccc(CN3CCN(C)CC3)cc2)cc1Nc1nccc(-c2cccnc2)n1,Potency,[1],inactive
same,Potency,[2],inactive
same,outcome,[3],inactive
same,Potency,[16],21300 nM (active)
same,Potency,[4],inactive
same,Potency,[6],inactive
same,Potency,[17],inactive
same,Potency,[8],inactive
same,Potency,[19],inactive
same,Potency,[9],inactive
same,Potency,[11],inactive
same,Potency,[20],21300 nM (active)
same,Potency,[14],inactive
same,Potency,[15],inactive
